The record followed here is paper PMC8384837, “Expanding the binding specificity for RNA recognition by a PUF domain”.

Common to all, as to assay: yeast three-hybrid, YBZ-1, SC-Leu-His + 0.5 mM 3-AT, 4 days
Holding throughout (settings): tags: N-Gal4 AD-HA kept; label: inside an RPR1-promoter hybrid RNA with tandem MS2 sites; ssRNA

One test deals with PUM1 PUF domain R5-NSI (Homo sapiens, UniProt Q14671 828-1176, C1007N;R1008S;Q1011I). The method in brief: (§1)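 Pumilio-1 PUF domain libraries, randomized at the three base-contacting residues of each repeat, were co-expressed with matching RNA elements from a centromeric plasmid in strain YBZ-1, which carries a LexA–MS2 coat fusion and a HIS3 reporter. Transformants grew for four days on SC-Leu (input) or on SC-Leu-His + 0.5 mM 3-AT (selection), and the repeat regions were PCR-amplified and Illumina-sequenced. The interaction score is the log change in variant frequency from input to selection. That logarithm is base 2, with a pseudocount of 1 where a variant was absent.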
Sequence of PUM1 PUF domain R5-NSI (Q14671 828-1176 C1007N/R1008S/Q1011I): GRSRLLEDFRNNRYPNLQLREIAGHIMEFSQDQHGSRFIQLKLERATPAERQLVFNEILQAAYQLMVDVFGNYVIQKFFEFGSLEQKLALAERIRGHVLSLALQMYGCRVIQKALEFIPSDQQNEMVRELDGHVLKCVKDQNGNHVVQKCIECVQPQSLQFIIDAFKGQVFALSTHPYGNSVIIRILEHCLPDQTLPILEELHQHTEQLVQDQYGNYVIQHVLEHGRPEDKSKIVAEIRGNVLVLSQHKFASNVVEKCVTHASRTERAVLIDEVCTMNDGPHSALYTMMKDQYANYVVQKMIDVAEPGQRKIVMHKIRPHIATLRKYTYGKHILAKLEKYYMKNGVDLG

The next test concerns the target PUM1 PUF domain R5-GRL (Homo sapiens, UniProt Q14671 828-1176, C1007G;Q1011L). In outline: as §1
For a further test, the target named is PUM1 PUF domain R3-LHY (Homo sapiens, UniProt Q14671 828-1176, C935L;R936H;Q939Y). The method in brief: as §1
For another test, the target named is PUM1 PUF domain R3-RRE (Homo sapiens, UniProt Q14671 828-1176, C935R;Q939E). The method in brief: as §1
In another test the target is PUM1 PUF domain R3-LWM (Homo sapiens, UniProt Q14671 828-1176, C935L;R936W;Q939M). The method in brief:
as §1

In a further test the target is PUM1 PUF domain R1-SFK (Homo sapiens, UniProt Q14671 828-1176, R864F;Q867K). The method in brief: as §1
The next test addresses PUM1 PUF domain R1-RWV (Homo sapiens, UniProt Q14671 828-1176, S863R;R864W;Q867V). The method in brief:
as §1

The next test addresses PUM1 PUF domain R1-KRV (Homo sapiens, UniProt Q14671 828-1176, S863K;Q867V). The method in brief: as §1
A further test addresses PUM1 PUF domain R4-DFV (Homo sapiens, UniProt Q14671 828-1176, N971D;H972F;Q975V). In outline: as §1
A further test deals with T1, PUM1 PUF domain R6-GFM (Homo sapiens, UniProt Q14671 828-1176, N1043G;Y1044F;Q1047M).
T1 sequence: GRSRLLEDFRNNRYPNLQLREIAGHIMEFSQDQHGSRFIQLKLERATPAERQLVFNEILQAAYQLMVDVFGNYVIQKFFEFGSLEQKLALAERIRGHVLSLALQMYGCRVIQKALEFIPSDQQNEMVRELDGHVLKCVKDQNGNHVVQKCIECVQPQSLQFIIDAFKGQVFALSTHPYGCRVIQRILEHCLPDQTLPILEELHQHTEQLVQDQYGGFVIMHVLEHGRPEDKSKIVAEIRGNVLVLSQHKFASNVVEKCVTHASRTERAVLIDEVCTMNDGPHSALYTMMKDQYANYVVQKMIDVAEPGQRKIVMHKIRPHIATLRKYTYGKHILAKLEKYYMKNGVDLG
The method in brief:
as §1

A further test addresses PUM1 PUF domain R8-PWV (Homo sapiens, UniProt Q14671 828-1176, N1122P;Y1123W;Q1126V). The method in brief:
as §1

The next test addresses PUM1 PUF domain R3-VRE (Homo sapiens, UniProt Q14671 828-1176, C935V;Q939E). In outline:
as §1

Another test addresses PUM1 PUF domain R4-TRA (Homo sapiens, UniProt Q14671 828-1176, N971T;H972R;Q975A). In outline:
as §1

Another test deals with PUM1 PUF domain R4-KSQ (Homo sapiens, UniProt Q14671 828-1176, N971K;H972S). In outline:
as §1

The target in a further test is PUM1 PUF domain R4-LHR (Homo sapiens, UniProt Q14671 828-1176, N971L;Q975R). The method in brief: as §1
Sequence of PUM1 PUF domain R4-LHR (Q14671 828-1176 N971L/Q975R): as the sequence (Q14671 828-1176 C1007N/R1008S/Q1011I) above, with N144L, Q148R, N180C, S181R, I184Q counted along it
The target in another test is PUM1 PUF domain R4-PWA (Homo sapiens, UniProt Q14671 828-1176, N971P;H972W;Q975A). The method in brief: as §1
Sequence of PUM1 PUF domain R4-PWA (Q14671 828-1176 N971P/H972W/Q975A): as the sequence (Q14671 828-1176 C1007N/R1008S/Q1011I) above, with N144P, H145W, Q148A, N180C, S181R, I184Q counted along it
Another test addresses PUM1 PUF domain R7-RQR (Homo sapiens, UniProt Q14671 828-1176, S1079R;N1080Q;E1083R). In outline:
as §1

The target in another test is PUM1 PUF domain R7-TMG (Homo sapiens, UniProt Q14671 828-1176, S1079T;N1080M;E1083G). In outline:
as §1

The next test concerns the target PUM1 PUF domain R1-QLT (Homo sapiens, UniProt Q14671 828-1176, S863Q;R864L;Q867T). The method in brief:
as §1

For a further test, the target named is PUM1 PUF domain R3-GCD (Homo sapiens, UniProt Q14671 828-1176, C935G;R936C;Q939D). The method in brief:
as §1

Sequence of PUM1 PUF domain R5-GRL (Q14671 828-1176 C1007G/Q1011L): as the sequence (Q14671 828-1176 C1007N/R1008S/Q1011I) above, with N180G, S181R, I184L counted along it
Sequence of PUM1 PUF domain R1-RWV (Q14671 828-1176 S863R/R864W/Q867V): as the sequence (Q14671 828-1176 C1007N/R1008S/Q1011I) above, with S36R, R37W, Q40V, N180C, S181R, I184Q counted along it
Sequence of PUM1 PUF domain R1-KRV (Q14671 828-1176 S863K/Q867V): as the sequence (Q14671 828-1176 C1007N/R1008S/Q1011I) above, with S36K, Q40V, N180C, S181R, I184Q counted along it
Sequence of PUM1 PUF domain R3-VRE (Q14671 828-1176 C935V/Q939E): as the sequence (Q14671 828-1176 C1007N/R1008S/Q1011I) above, with C108V, Q112E, N180C, S181R, I184Q counted along it
Sequence of PUM1 PUF domain R3-LWM (Q14671 828-1176 C935L/R936W/Q939M): as the sequence (Q14671 828-1176 C1007N/R1008S/Q1011I) above, with C108L, R109W, Q112M, N180C, S181R, I184Q counted along it
Sequence of PUM1 PUF domain R4-TRA (Q14671 828-1176 N971T/H972R/Q975A): as the sequence (Q14671 828-1176 C1007N/R1008S/Q1011I) above, with N144T, H145R, Q148A, N180C, S181R, I184Q counted along it
Sequence of PUM1 PUF domain R7-RQR (Q14671 828-1176 S1079R/N1080Q/E1083R): as the sequence (Q14671 828-1176 C1007N/R1008S/Q1011I) above, with N180C, S181R, I184Q, S252R, N253Q, E256R counted along it
Sequence of PUM1 PUF domain R8-PWV (Q14671 828-1176 N1122P/Y1123W/Q1126V): as the sequence (Q14671 828-1176 C1007N/R1008S/Q1011I) above, with N180C, S181R, I184Q, N295P, Y296W, Q299V counted along it
Sequence of PUM1 PUF domain R3-GCD (Q14671 828-1176 C935G/R936C/Q939D): as the sequence (Q14671 828-1176 C1007N/R1008S/Q1011I) above, with C108G, R109C, Q112D, N180C, S181R, I184Q counted along it
Sequence of PUM1 PUF domain R7-TMG (Q14671 828-1176 S1079T/N1080M/E1083G): as the sequence (Q14671 828-1176 C1007N/R1008S/Q1011I) above, with N180C, S181R, I184Q, S252T, N253M, E256G counted along it

Turning to “GGCUAGAACUAGUGGAUCCCCCGGCGCCCGGCGGCUCGAGCCCGGGUAAGUGUUAAUAGUCUGCAUGCCGCCGGGCGCCAUGCCUGCAGGUCGACUCUAGAAAACAUG”, the binding signal with PUM1 PUF domain R5-NSI was 3.96 log2 enrichment (interaction score); with PUM1 PUF domain R5-GRL it was 2.5 log2 enrichment (interaction score).

In the case of “GGCUAGAACUAGUGGAUCCCCCGGCGCCCGGCGGCUCGAGCCCGGGUAAGUGUAAUUAGUCUGCAUGCCGCCGGGCGCCAUGCCUGCAGGUCGACUCUAGAAAACAUG”, the binding signal in the test with PUM1 PUF domain R3-LHY is 4.13 log2 enrichment (interaction score); in the test with PUM1 PUF domain R3-RRE, 3.8 log2 enrichment (interaction score); with PUM1 PUF domain R3-LWM, 4.35 log2 enrichment (interaction score).

For “GGCUAGAACUAGUGGAUCCCCCGGCGCCCGGCGGCUCGAGCCCGGGUAAGUGUAAAUCGUCUGCAUGCCGCCGGGCGCCAUGCCUGCAGGUCGACUCUAGAAAACAUG”, the binding signal with PUM1 PUF domain R1-SFK was 6.11 log2 enrichment (interaction score); in the test with PUM1 PUF domain R1-RWV, 3.55 log2 enrichment (interaction score); with PUM1 PUF domain R1-KRV, 3.51 log2 enrichment (interaction score).

For the sequence “GGCUAGAACUAGUGGAUCCCCCGGCGCCCGGCGGCUCGAGCCCGGGUAAGUGUAAAUAGUCUGCAUGCCGCCGGGCGCCAUGCCUGCAGGUCGACUCUAGAAAACAUG”, the binding signal is 6 log2 enrichment (interaction score) in the test with PUM1 PUF domain R4-DFV; 3.52 log2 enrichment (interaction score) with PUM1 PUF domain R6-GFM; 3.54 log2 enrichment (interaction score) with PUM1 PUF domain R8-PWV; 3.18 log2 enrichment (interaction score) with PUM1 PUF domain R3-VRE; 3.74 log2 enrichment (interaction score) in the test with PUM1 PUF domain R5-GRL; 3.73 log2 enrichment (interaction score) with PUM1 PUF domain R4-TRA.

“GGCUAGAACUAGUGGAUCCCCCGGCGCCCGGCGGCUCGAGCCCGGGUAAGUGUAUAUAGUCUGCAUGCCGCCGGGCGCCAUGCCUGCAGGUCGACUCUAGAAAACAUG”: the binding signal in the test with PUM1 PUF domain R4-KSQ is 3.81 log2 enrichment (interaction score); in the test with PUM1 PUF domain R4-LHR, 4.01 log2 enrichment (interaction score); with PUM1 PUF domain R4-PWA it was 5.17 log2 enrichment (interaction score).

With “GGCUAGAACUAGUGGAUCCCCCGGCGCCCGGCGGCUCGAGCCCGGGUAAGCGUAAAUAGUCUGCAUGCCGCCGGGCGCCAUGCCUGCAGGUCGACUCUAGAAAACAUG”, in the test with PUM1 PUF domain R8-PWV, the binding signal is 2.69 log2 enrichment (interaction score).

For the sequence “GGCUAGAACUAGUGGAUCCCCCGGCGCCCGGCGGCUCGAGCCCGGGUAAGUGUGAAUAGUCUGCAUGCCGCCGGGCGCCAUGCCUGCAGGUCGACUCUAGAAAACAUG”, in the test with PUM1 PUF domain R5-GRL, the binding signal was 1.44 log2 enrichment (interaction score).

For the sequence “GGCUAGAACUAGUGGAUCCCCCGGCGCCCGGCGGCUCGAGCCCGGGUAAGUUUAAAUAGUCUGCAUGCCGCCGGGCGCCAUGCCUGCAGGUCGACUCUAGAAAACAUG”, the binding signal with PUM1 PUF domain R7-RQR was 4.97 log2 enrichment (interaction score); with PUM1 PUF domain R7-TMG, 2.65 log2 enrichment (interaction score).

Consider “GGCUAGAACUAGUGGAUCCCCCGGCGCCCGGCGGCUCGAGCCCGGGUAAGUCUAAAUAGUCUGCAUGCCGCCGGGCGCCAUGCCUGCAGGUCGACUCUAGAAAACAUG”, for which the binding signal with PUM1 PUF domain R7-RQR was 3.17 log2 enrichment (interaction score).

On to “GGCUAGAACUAGUGGAUCCCCCGGCGCCCGGCGGCUCGAGCCCGGGUAAGUGUACAUAGUCUGCAUGCCGCCGGGCGCCAUGCCUGCAGGUCGACUCUAGAAAACAUG”, for which the figures for the binding signal with PUM1 PUF domain R4-DFV and in the test with PUM1 PUF domain R4-TRA were 3.48 log2 enrichment (interaction score) and 0.18 log2 enrichment (interaction score), respectively.

Regarding “GGCUAGAACUAGUGGAUCCCCCGGCGCCCGGCGGCUCGAGCCCGGGUAAGUGUAAAUUGUCUGCAUGCCGCCGGGCGCCAUGCCUGCAGGUCGACUCUAGAAAACAUG”, the binding signal in the test with PUM1 PUF domain R1-QLT was 2.41 log2 enrichment (interaction score); with PUM1 PUF domain R1-RWV it was 2.59 log2 enrichment (interaction score); with PUM1 PUF domain R1-KRV it was 6.82 log2 enrichment (interaction score).

For the sequence “GGCUAGAACUAGUGGAUCCCCCGGCGCCCGGCGGCUCGAGCCCGGGUAAGUGUAAGUAGUCUGCAUGCCGCCGGGCGCCAUGCCUGCAGGUCGACUCUAGAAAACAUG”, the binding signal in the test with PUM1 PUF domain R3-GCD is 3.94 log2 enrichment (interaction score); with PUM1 PUF domain R3-VRE, 4.15 log2 enrichment (interaction score); with PUM1 PUF domain R3-LWM, 5.54 log2 enrichment (interaction score).
